Bioassay records deposited in PubChem by several laboratories.
UHRF1 MBD2 ctr – UHRF1 methylated DNA binding inhibitors, primary screen, counter-screen for MBD2 inhibitor project, biochemical, TR-FRET, human UHRF1, single concentration; E3 ubiquitin-protein ligase UHRF1 (Homo sapiens), Q96T88; UHRF1 binding to methylated oligo; inhibition, % at 4.4 µM; 370,000 tested, 0.75% active; AID 687016, 2013;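 note: UHRF1 SRA domain binding a hemimethylated CpG hairpin DNA probe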
Target sequence (Q96T88 whole entry, looked up, the tested form may be a part): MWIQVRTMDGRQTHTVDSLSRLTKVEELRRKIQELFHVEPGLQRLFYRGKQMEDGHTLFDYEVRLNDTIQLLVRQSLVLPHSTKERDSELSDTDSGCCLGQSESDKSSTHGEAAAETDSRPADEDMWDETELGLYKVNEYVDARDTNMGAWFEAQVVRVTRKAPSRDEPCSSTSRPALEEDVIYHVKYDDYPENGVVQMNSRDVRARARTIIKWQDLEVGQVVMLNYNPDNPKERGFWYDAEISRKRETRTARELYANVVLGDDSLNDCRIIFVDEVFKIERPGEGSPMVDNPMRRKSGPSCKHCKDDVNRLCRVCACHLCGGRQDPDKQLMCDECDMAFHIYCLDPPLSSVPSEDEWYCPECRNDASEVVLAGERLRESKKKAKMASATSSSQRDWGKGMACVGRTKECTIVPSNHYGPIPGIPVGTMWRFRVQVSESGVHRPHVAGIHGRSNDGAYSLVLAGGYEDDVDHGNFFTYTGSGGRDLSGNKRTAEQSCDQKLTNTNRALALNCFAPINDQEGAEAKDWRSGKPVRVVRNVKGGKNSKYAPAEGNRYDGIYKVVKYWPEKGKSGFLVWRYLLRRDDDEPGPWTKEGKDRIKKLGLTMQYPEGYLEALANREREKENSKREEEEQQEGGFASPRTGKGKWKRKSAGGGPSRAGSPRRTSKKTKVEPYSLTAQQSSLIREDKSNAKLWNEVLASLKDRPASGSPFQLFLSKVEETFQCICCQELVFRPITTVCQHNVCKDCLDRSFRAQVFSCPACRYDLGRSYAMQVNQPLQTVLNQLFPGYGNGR
MBD2 DNA inh – inhibitors of MBD2 binding to methylated DNA, primary screen, biochemical, TR-FRET, DNA-binding domain, human | MBD2 binding to methylated oligonucleotide | inhibition, % at 4.4 µM | 370,000 tested, 0.31% active; in the data active = inhibition above about 13%
PfM18AAP inh – PfM18AAP inhibitors, malaria aminopeptidase, primary screen, biochemical, QFRET, recombinant enzyme | H-Glu-NHMec fluorogenic cleavage | 290,000 tested, 1.2% active | M18 aspartyl aminopeptidase (Plasmodium falciparum 3D7) | inhibition, % at 7.35 µM;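 active = inhibition above the campaign mean inhibition over all tested compounds plus 3 SD, cut at about 28% in these data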
PfG6PD inh – PfG6PD enzyme inhibitors, primary screen, biochemical, fluorescence intensity, uHTS; inhibition, % at 20 µM; 350,000 tested, 0.78% active; PfGluPho enzyme, NADPH resazurin-diaphorase fluorescence; glucose-6-phosphate dehydrogenase-6-phosphogluconolactonase (Plasmodium falciparum 3D7);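 active = inhibition reaching at least a set limit at 20 µM in the primary screen, cut at about 59% in these data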
PRMT1 inh – PRMT1 methyltransferase inhibitors, primary screen, biochemical, fluorescence polarization; Protein arginine N-methyltransferase 1 (Homo sapiens), Q99873; recombinant PRMT1, activity-based probe fluorescence polarization; inhibition, % at 2.79 µM; 370,000 tested, 1.3% active;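 active = inhibition above about 21% made by adding two undisclosed values, limit read from the data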
UHRF1 DNA bind – UHRF1 methylated DNA binding inhibitors, counter-screen for MBD2 inhibitor project, biochemical, TR-FRET, human UHRF1; shares compounds with MBD2 DNA inh; UHRF1 binding to methylated oligonucleotide; 1,000 tested, 25% active; inhibition, % at 4.4 µM; AID 720530, 2013;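 note: UHRF1 SRA domain binding a labeled hemimethylated CpG hairpin DNA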
MBD2 confirm – inhibitors of MBD2 binding to methylated DNA, confirmation, biochemical, TR-FRET, DNA-binding domain, human; 1,000 tested, 26% active; shares compounds with MBD2 DNA inh; TR-FRET MBD2-DBD binding to methylated oligonucleotide; inhibition, % at 4.4 µM; in the data active = inhibition above about 14%
Each line names hits and unclear results; the compound was inactive in the other large screens (follow-up assays come after a bar, where shown). An excerpt weighted towards active compounds, which were near 3.3% of everything screened. Cut-off read from the data, not from the text of the source, unless noted: active = inhibition above about 21%; inactive = the rest.

O=C(CC1CCCC1)N[C@H](C(=O)N1CCC[C@H]1C(=O)NCCc1ccccc1Cl)c1ccccc1	none (no result: PfM18AAP inh, PfG6PD inh)
CCC(C)N(c1nc(C)nc2c1nnn2Cc1ccccc1)C(C)CC (stereo not drawn)	none (no result: PfM18AAP inh, PfG6PD inh)
CCOC(=O)[C@@]12CCCC3=C1N(CCC3)C(=O)[C@H]2CC(=O)NCc1ccccc1	none (no result: PfM18AAP inh, PfG6PD inh)
CCC(NC(=O)c1ccc2c(ccn2Cc2cccc(-c3ccccc3C(=O)O)c2)c1)c1ccccc1 (stereo not drawn)	none (no result: PfM18AAP inh, PfG6PD inh)
CCC(=O)Nc1ccc(C(=O)COC(=O)c2nc3nccc(C)n3n2)cc1	UHRF1 MBD2 ctr 55, MBD2 DNA inh 34 (no result: PfM18AAP inh) | UHRF1 DNA bind 31 | MBD2 confirm 30
COC(=O)[C@]12C[C@H](CC(=O)NCC3CCCCC3)C(=O)N(Cc3ccccc3)C1=C[C@H](C(C)(C)C)O[C@@H]2C	UHRF1 MBD2 ctr 24, MBD2 DNA inh 20 (no result: PfM18AAP inh, PfG6PD inh) | UHRF1 DNA bind inactive | MBD2 confirm inactive
CCN(CC)c1ccc(NC(=O)CSC(=O)c2ccccc2)cc1	none (no result: PfM18AAP inh)
CCCCN(C(=O)c1cccc(-n2cccc2)c1)c1c(N)n(Cc2ccccc2)c(=O)[nH]c1=O	UHRF1 MBD2 ctr 33, MBD2 DNA inh 18 (no result: PfM18AAP inh, PfG6PD inh) | UHRF1 DNA bind 43 | MBD2 confirm 35
O=C(CCC(=O)N1CCN(Cc2ccc(F)cc2)CC1)Nc1nnc(C2CCCCC2)s1	none
O=[N+]([O-])c1cc(/C=N\Nc2nc(-c3ccccc3)cs2)ccc1O	none
Cc1cc(NC(=O)CSc2ccc(-c3ccc4c(c3)OCO4)nn2)no1	none (no result: PfG6PD inh)
CCOC(=O)CSc1nc(C(C)C)nc2sc(C)c(C)c12	MBD2 DNA inh 45 | UHRF1 DNA bind inactive | MBD2 confirm inactive
CCOc1cccc(C2C(C(=O)c3ccc(C)o3)=C(O)C(=O)N2Cc2ccncc2)c1 (stereo not drawn)	none
CCNC(=S)Nc1ccc(Cl)cc1	none
O=[N+]([O-])c1ccc(NCCCO)c(S(=O)(=O)N2CCOCC2)c1	none
COc1ccc(/C=N/n2c(-c3n[nH]c4c3CCC4)n[nH]c2=S)c(OC)c1OC	none
CCCNC(=O)c1ccc2c(=O)n3c(-c4ccc(C)cc4)csc3nc2c1	MBD2 DNA inh 15 (no result: PfM18AAP inh) | UHRF1 DNA bind inactive | MBD2 confirm inactive
CCN1C(=O)CC(C(=O)OC)=C1C	none
C=CCOc1ccc(/C=C2\SC(=S)N(NS(=O)(=O)c3ccc(C)cc3)C2=O)cc1	UHRF1 MBD2 ctr 23.4, MBD2 DNA inh 13.5 | UHRF1 DNA bind inactive | MBD2 confirm inactive
O=C(CSc1nc2ccsc2c(=O)n1CC1CCC(C(=O)O)CC1)c1ccc(Cl)cc1 (stereo not drawn)	MBD2 DNA inh 19 | UHRF1 DNA bind inactive | MBD2 confirm inactive
COc1ccc(-c2nc3c4ccccc4ccn3c2Cc2cccc(F)c2)cc1OC	MBD2 DNA inh 15 (no result: PfM18AAP inh, PfG6PD inh) | UHRF1 DNA bind inactive | MBD2 confirm inactive
COc1cccc(-c2oc3c(c2-c2ccc(Br)nc2)C(O)CCC3)c1 (stereo not drawn)	MBD2 DNA inh 13.4 (no result: PfM18AAP inh, PfG6PD inh) | UHRF1 DNA bind 21.6 | MBD2 confirm 28.2
CC(C)NC(=O)CSc1nc2ccccc2n1CC(=O)N(C(C)C)C(C)C	none
O=C(NC1CCN(Cc2ccccc2)CC1)c1cccc(OC(F)F)c1	none
Cc1ccccc1NC(=O)N1CCC(NC(=O)C2CCCCC2)CC1	MBD2 DNA inh 14.2 | UHRF1 DNA bind inactive | MBD2 confirm inactive
COc1ccc(CC(=O)Nc2cccc(S(=O)(=O)N3CCCCC3)c2)cc1	MBD2 DNA inh 40 (no result: PfM18AAP inh) | UHRF1 DNA bind inactive | MBD2 confirm inactive
Nc1ncc(C(=O)O)c(-c2ccccc2)n1	MBD2 DNA inh 37 (no result: PfM18AAP inh) | UHRF1 DNA bind inactive | MBD2 confirm inactive
O=C(OCc1cc(=O)n2c(n1)sc1ccccc12)c1ccc2c(=O)n3c(nc2c1)CCC3	UHRF1 MBD2 ctr 39, MBD2 DNA inh 22 (no result: PfM18AAP inh) | UHRF1 DNA bind 27 | MBD2 confirm 22
COc1ccc(NC(=O)C[C@@H]2C(=O)N(c3ccc(OC)cc3)CC2(C)C)cc1	MBD2 DNA inh 40.0 (no result: PfM18AAP inh) | UHRF1 DNA bind inactive | MBD2 confirm inactive
CCCSC1=N/C(=C\c2ccsc2)C(=O)S1	none
O=C1CCCCC1Nc1ccc(Br)cc1 (stereo not drawn)	UHRF1 MBD2 ctr 21, MBD2 DNA inh 13 (no result: PfM18AAP inh) | UHRF1 DNA bind inactive | MBD2 confirm inactive
COc1ccc2c(c1)CCC/C2=N\Nc1nc(C(=O)NN)cs1	none
N#Cc1ccc(CSc2nnc(NC(=O)C3CCCO3)s2)cc1 (stereo not drawn)	UHRF1 MBD2 ctr 24.5, MBD2 DNA inh 16.7 | UHRF1 DNA bind inactive | MBD2 confirm inactive
COC(=O)C1CN(Cc2ccccc2)CCS(=O)(=O)N1Cc1ccc(C(F)(F)F)cc1 (stereo not drawn)	none (no result: PfM18AAP inh, PfG6PD inh)
COC[C@@H]1CCCN1c1ccc2c(c1)O[C@H]1CCN(C1)S2(=O)=O	none (no result: PfM18AAP inh, PfG6PD inh)
O=S1(=O)CC(N2CCN(CCO)CC2)CN1Cc1cn(Cc2ccc(C(F)(F)F)cc2)nn1 (stereo not drawn)	MBD2 DNA inh 14.2 (no result: PfM18AAP inh, PfG6PD inh) | UHRF1 DNA bind inactive | MBD2 confirm inactive
COc1ccc(C)cc1NC(=O)c1cccc(C(=O)Nc2cc(C)ccc2OC)c1	MBD2 DNA inh 74 | UHRF1 DNA bind inactive | MBD2 confirm inactive
CC1=NN(c2cccc(C(=O)O)c2)C(=O)/C1=C\C=C\c1ccco1	UHRF1 MBD2 ctr 94, MBD2 DNA inh 70, PRMT1 inh 27 | UHRF1 DNA bind 94 | MBD2 confirm 56
Cc1ccc(S(=O)(=O)NCC(=O)OCC(=O)c2ccc(S(=O)(=O)N3CCCCC3)cc2)cc1C	MBD2 DNA inh 25 (no result: PfM18AAP inh) | UHRF1 DNA bind inactive | MBD2 confirm inactive
CN1CCCCC(NC(=O)c2ccccc2)C1=O (stereo not drawn)	none (no result: PfM18AAP inh, PfG6PD inh)
COc1ccc2nc(C)cc(Nc3ccc(N4CCN(C)CC4)cc3)c2c1	UHRF1 MBD2 ctr 54, MBD2 DNA inh 56 | UHRF1 DNA bind 49 | MBD2 confirm 51
O=S(=O)(NCC1CCCO1)c1ccc2oc3ccc(S(=O)(=O)NCC4CCCO4)cc3c2c1 (stereo not drawn)	MBD2 DNA inh 18.5 | UHRF1 DNA bind inactive | MBD2 confirm inactive
